Screening data: PubChem BioAssay, several laboratories
The list is not random: actives were taken first. Their share in the collection is about 3.8%.
Hsp70 activator: transcriptional activators of Hsp70. AID 1203. 200,000 compounds, 0.04% hits. activation, % at 10 µM. HeLa Hsp70 promoter luciferase reporter, luminescence; scaled: vehicle 0, proteasome-inhibitor control 100%;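 active = activation above the mean across all tested compounds plus 3 SD, cutoff set per campaign, cut at about 5.5% in these data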;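 note: 100% = MG132 at 30 µM as the positive control and 0% = DMSO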
HSP90 inh: blocks HSP90-mediated luciferase refolding in reticulocyte lysate; Rabbit reticulocyte lysate, luciferase refolding luminescence, 3 h; inhibition, % at 5.6 µM; 290,000 compounds, 0.91% hits; AID 1789;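 active = inhibition above the screen-wide mean plus 3 SD, computed separately per campaign, cut at about 16% in these data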;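 note: 0% = DMSO wells and 100% = 60 µM geldanamycin wells; inhibitors lower the luminescence because luciferase stays unfolded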
NALP1 yeast inh: NALP1 inhibition; S. cerevisiae NALP1/ASC/caspase-1 growth, X-gal OD620, 72 h; inhibition, % at 10 µM; 280,000 compounds, 0.61% hits; AID 2071; in the data active = inhibition mostly above about 24%, no sharp cut-off; inactive = mostly below about 32%
HSF1 inhib: HSF1 inhibition; NIH3T3-HGL HSE-luciferase, MG132-induced, luminescence 8 h; active compounds read low; activity change, negative = inhibition, % at 7.5 µM (by protocol); 300,000 compounds, 0.77% hits; AID 2098;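 active = more than half of replicate wells show activity change below -50%, luminescence cut by over half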;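 note: luciferase reports HSF-1 transcriptional activity via heat shock element; 0% = median of DMSO wells and -100% = zero luminescence signal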
p-CIP stab down: p/CIP protein destabilization; F442A p/CIP-EGFP cells, EGFP fluorescence, 16 h; decrease of EGFP signal, % at 10 µM; 290,000 compounds, 0.01% hits; AID 1984;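 active = EGFP signal decrease of at least 30% at 10 µM or well 3 SD below plate mean, unless failing retest; inactive = the rest, including hits failing retest or dose response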
HSF-1 act: increases HSF-1 driven luciferase reporter signal | activation, % at 9 µM | NIH3T3-HGL HSF-1 luciferase reporter, MG132, 8 h; 100% = twice DMSO control signal | AID 504408 | 300,000 compounds, 1.7% hits;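 active = mean replicate activation of at least 50% with a set share of replicates each reaching 50%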;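 note: 0% = median of the neutral control wells and 100% = twice that signal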
HSP90 confirm: confirmation of HSP90 inhibitors; shares compounds with HSP90 inh; rabbit reticulocyte lysate, luciferase refolding luminescence, 3 h; inhibition, % at 5.9 µM; 2,300 compounds, 64% hits; AID 1846; in the data active = inhibition above about 18%;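 note: 0% = vehicle wells and 100% = reference inhibitor wells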
FLuc counter: counter-screen for HSP90 inhibitors: inhibitors of firefly luciferase | purified native firefly luciferase, luminescence | 2,300 compounds, 48% hits | shares compounds with HSP90 inh | AID 1847 | inhibition, % at 5.9 µM;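 active = inhibition above the mean inhibition of all tested sample wells plus 3 SD, cut at about 10% in these data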;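 note: 0% = DMSO with luciferase and 100% = wells lacking luciferase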
Target sequence (P08659 whole entry, looked up): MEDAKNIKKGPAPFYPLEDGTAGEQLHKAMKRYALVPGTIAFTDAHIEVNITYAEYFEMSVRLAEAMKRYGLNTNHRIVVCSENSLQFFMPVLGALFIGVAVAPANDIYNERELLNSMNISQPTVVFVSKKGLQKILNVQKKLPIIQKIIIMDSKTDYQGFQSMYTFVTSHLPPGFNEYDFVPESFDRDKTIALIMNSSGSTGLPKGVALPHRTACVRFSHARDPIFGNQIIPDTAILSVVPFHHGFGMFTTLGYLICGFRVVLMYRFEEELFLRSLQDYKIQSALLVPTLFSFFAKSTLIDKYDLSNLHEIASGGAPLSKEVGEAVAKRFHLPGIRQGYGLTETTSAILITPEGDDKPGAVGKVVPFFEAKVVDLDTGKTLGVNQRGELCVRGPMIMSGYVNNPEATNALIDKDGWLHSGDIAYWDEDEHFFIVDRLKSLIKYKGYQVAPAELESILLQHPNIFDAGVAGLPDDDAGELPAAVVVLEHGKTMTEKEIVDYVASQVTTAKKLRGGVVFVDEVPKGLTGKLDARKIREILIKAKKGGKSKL
* = called active by the depositor; u = inconclusive; x = no result given.

SMILES	Hsp70 activator	HSP90 inh	NALP1 yeast inh	HSF1 inhib	p-CIP stab down	HSF-1 act	HSP90 confirm	FLuc counter
O=C(NCCc1ccccc1)c1cccc(N2CCCC2=O)c1	x	35*	8	-3	1	-5	52*	33*
Cc1ccc2oc(/N=C(\N)NC(=O)C(C)(C)C)nc2c1	x	81*	15	-91*	-13	-93	85*	83*
CN(C)c1ccc(N2C(=NC(=O)COc3ccccc3)SC3CS(=O)(=O)CC32)cc1 (configuration not stated)	x	-3	7	-8	-11	-29	x	x
COc1ccc(C(=O)Oc2ccc(/C=N/Nc3ccc(Cl)c(C(=O)O)c3)cc2OC)cc1	x	46*	1	3	0	11	66*	-2
OC(COc1ccc(Cl)cc1)CN1CCN(c2ccccc2)CC1 (configuration not stated)	x	40*	14	1	1	9	-2	-6
COc1ccc2nc(SCc3cccnc3)c(C#N)cc2c1	0	-7	3	26	-3	24	x	x
Cc1ccc(Nc2c(-c3ccc(C)o3)nc3ncccn23)cc1	x	-1	28	3	-2	-15	x	x
COc1ccc(N2CCN(C(=O)c3ccc4nc(N5CCCCC5)sc4c3)CC2)cc1	0	19*	28	-9	-14	-21	29*	-8
O=C(O)c1cccc(-n2cccc2/C=C2/NC(=O)N(c3cccc(Cl)c3)C2=O)c1	x	5	x	-12	4	-13	x	x
COc1cccc(NC(=O)c2sc(NC(=O)c3ccncc3)nc2C)c1	x	79*	x	-9	4	-14	80*	41*
CC(O)CNCCNCc1c(OCc2ccccc2)ccc2ccccc12 (configuration not stated)	0	-2	31	8	-21	21	x	x
COC(=O)c1ccc(NC(=O)c2sc3nc(-c4ccccc4)cn3c2C)cc1	0	21*	12	-7	1	-20	18*	-21
C=CCn1cccc(C(=O)Nc2ccc(F)cc2)c1=O	x	-6	4	5	-4	23	x	x
Cc1cc(O)ccc1Nc1nc(-c2sc(N)nc2C)cs1	0	34*	-16	x	0	x	-4	-9
Cc1c(/C(O)=C2/C(=O)C(=O)N(CCN3CCOCC3)C2c2ccccn2)cnn1-c1ccccc1 (configuration not stated)	0	76*	12	-85*	2	-86	22*	36*
COc1cc(C(=O)Nc2ccc(NC(=O)c3ccccc3Cl)nc2)cc(OC)c1OC	x	2	4	-3	-6	1	x	x
C[C@H](NC(=O)c1nc[nH]c1C(=O)NCC(=O)OCc1ccccc1)C(=O)OC(C)(C)C	x	62*	18	8	4	20	-10	-17
O=C(c1cc(-c2ccc(Cl)cc2Cl)on1)N1CCOCC1	0	30*	0	11	-6	31	46*	43*
CCc1ccc(CN2C(=O)c3ccccc3C2C(=O)NC(C)CC)cc1 (configuration not stated)	x	-2	6	0	1	11	x	x
CC1=C(C(=O)OCC(C)C)C(c2ccsc2)NC(=O)N1 (configuration not stated)	0	24*	14	10	3	11	2	-5
CCc1nn(C(C)C(=O)NCCc2ccccc2)c(=O)c2cc3occc3n12 (configuration not stated)	x	-1	18	-7	-1	-13	x	x
O=C(Oc1ccc[nH]c1=O)c1cc([N+](=O)[O-])cc([N+](=O)[O-])c1	x	13	-1	-10	-6	-7	5	2
Cc1ccc(COC(=O)NCc2cccnc2)cc1	x	-1	8	-9	-9	-1	x	x
Cc1nc(C)n(CCNC(=O)c2ccco2)n1	x	36*	20	1	6	-14	5	2
O=C1C(Cl)=C(NCc2cccnc2)C(=O)c2ccccc21	x	18*	17	33	-6	40	5	-3
O=C(CC1CS(=O)(=O)CC1CC(=O)Nc1ccc2c(c1)OCCO2)Nc1ccc2c(c1)OCCO2 (configuration not stated)	0	59*	19	-82*	-8	-86	68*	62*
CCCCCCN1C=CC(=C2C(=O)c3ccccc3C2=O)C=C1	0	48*	16	u	7	-59	84*	78*
